From ChEMBL document CHEMBL3988442, “University of Dundee, Small-Polar-MMV Screening Library” (2021)
Among all 68,000 compounds or so, about 25 (0.04%) showed an effect of 50% or more. The sample holds strong results, similar compounds and a random draw of the others, so the mix is not that of the screen.

Biological target: T1, Methionyl-tRNA synthetase, putative (Leishmania donovani (strain BPK282A1)) (UniProt E9BF75)
T1 sequence (whole entry): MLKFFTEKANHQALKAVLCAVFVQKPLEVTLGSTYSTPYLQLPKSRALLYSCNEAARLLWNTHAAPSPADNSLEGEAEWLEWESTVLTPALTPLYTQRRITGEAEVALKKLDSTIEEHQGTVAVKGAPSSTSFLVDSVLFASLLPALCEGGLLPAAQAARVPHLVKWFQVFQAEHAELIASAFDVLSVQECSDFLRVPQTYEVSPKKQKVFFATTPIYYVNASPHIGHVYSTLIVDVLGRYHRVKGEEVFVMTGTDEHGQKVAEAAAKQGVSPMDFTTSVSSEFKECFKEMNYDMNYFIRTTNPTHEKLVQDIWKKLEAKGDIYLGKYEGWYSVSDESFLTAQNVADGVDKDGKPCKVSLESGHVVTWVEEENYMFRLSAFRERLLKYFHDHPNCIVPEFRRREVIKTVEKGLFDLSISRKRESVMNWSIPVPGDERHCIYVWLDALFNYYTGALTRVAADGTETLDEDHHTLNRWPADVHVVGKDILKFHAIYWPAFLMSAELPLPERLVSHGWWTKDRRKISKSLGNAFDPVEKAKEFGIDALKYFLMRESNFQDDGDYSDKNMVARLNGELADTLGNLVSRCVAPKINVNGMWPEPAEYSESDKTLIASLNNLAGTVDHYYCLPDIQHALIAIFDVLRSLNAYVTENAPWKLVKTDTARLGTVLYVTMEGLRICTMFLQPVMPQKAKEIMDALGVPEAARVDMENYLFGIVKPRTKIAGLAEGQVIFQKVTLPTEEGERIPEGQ
Experiment: Leishmania donovani Methionine tRNA synthetase (LdMetRS):v6. Primary screen assay
Assay type: functional
Set-up: conc 80 nM, time 150 minutes

Row | Structure (SMILES) | inhibition [%]
1 | CCn1cc(CN2C[C@H]3CC[C@@H]2CN(C(=O)C2CCC2)C3)cn1 | 12.2
2 | O=S1(=O)C[C@@H]2[C@H](C1)N(Cc1cc(F)cc(F)c1)CCN2CCO | 1.27
3 | O=C(N1CCOCC1CO)C1(c2cccs2)CCCC1 (stereo not drawn) | 8.7
4 | CC(C)CC(=O)N1CC[C@@H]2[C@H](CC1)N(Cc1cccnc1)CCS2(=O)=O | 15.2
5 | Cn1cc(CN2CCO[C@H]3C(Cn4cccn4)CC[C@@H]32)cn1 (stereo partly drawn) | 11.4
6 | Cc1ccc(CN2CC[C@H]3OCC[C@@]3(C(=O)N3CCCO3)C2)o1 | 6.85
7 | COCCN1C(=O)CC[C@@H]2[C@H]1CCN2C(=O)C1CCOCC1 | 7.27
8 | Cc1ccoc1C(=O)N1CC[C@H]2C[C@H](c3nnc(C4CC4)o3)O[C@@H]2C1 | 15.5
9 | Cc1cncc(C(=O)N2C[C@H]3CCC[C@@]3(COc3ccccn3)C2)c1 | 8.5
10 | CCc1c(C(=O)N2C[C@H]3CC[C@@H]2CN(c2cnccn2)C3)csc1C | 13.4
11 | O=C1CC[C@H]2CN(c3ncccc3F)CC[C@H]2N1CCc1ccccc1 | -0.347
12 | CCc1cc(CN2C[C@H]3CC[C@@H]2CN(C2Cc4ccccc4C2)C3)on1 | 18.8
13 | CN1CCCC[C@@H]2[C@H]1[C@@H](c1ccccc1)CCN2C(=O)c1ccncc1 | 12.5
14 | Cc1noc([C@@H]2C[C@H]3OCC[C@H]3N(Cc3sccc3C)C2)n1 | 10.5
15 | O=S(=O)(C1CC1)N1C[C@@H]2CN(Cc3ccoc3)CCO[C@@H]2C1 | 8.7
16 | Cc1ncsc1CCN(C)C(=O)c1ccc(Cn2cnnn2)cc1 | 16.8
17 | CCC(C)NC(=O)c1ccc(-c2ccco2)[nH]c1=O (stereo not drawn) | 86.2
18 | O=C(NCc1ccco1)[C@@]12CCO[C@@H]1CCN(Cc1ccccn1)C2 | 16.3
19 | Cc1cccc(C(=O)N2C[C@H]3CC[C@@H]2CN(S(=O)(=O)N(C)C)C3)n1 | 19.9
20 | CNc1cc(-c2ccccc2CN)c2cc[nH]c2n1 | 23.4
21 | CC(C)c1nnc(NCCS(C)(=O)=O)s1 | 1.24
22 | CNC1CCN(C2CCN(c3ccc(-c4ccco4)cc3)CC2)CC1 | 21
23 | CNC(=O)[C@@H]1[C@@H](c2ccccc2)CN2CCN(Cc3ccco3)C[C@H]12 | 0.822

Row | Structure (SMILES) | inhibition [%]
24 | COCCN1CCN(Cc2ccc(F)c(C)c2)[C@H]2CS(=O)(=O)C[C@H]21 | 0.741
25 | Cc1nc(C)n(CC2CCCN2Cc2nc(C)c3ccccc3n2)n1 (stereo not drawn) | 57
26 | CS(=O)(=O)N1CC[C@H]2O[C@H](C(=O)NCCc3ccccn3)CC[C@H]21 | 7.41
27 | CNc1cc(-c2ccc(COCCN)cc2)c2cc[nH]c2n1 | 33.4
28 | O=C(NC1CC1)[C@@H]1CCO[C@@H]2CCN(CC3CCC3)C[C@H]21 | 16.2
29 | Cc1nc(CN(C)C(=O)c2ccc(Cn3cnnn3)cc2)cs1 | 123
30 | COc1cccc(-c2noc3c2CN(c2nc(C)ncc2C)CC3)c1 | 15
31 | O=C(Cn1ccc(=O)cc1)N1C[C@H]2CC[C@@H]1CN(c1ncccn1)C2 | 15.1
32 | O=C(c1ccc[nH]1)N1C[C@H](OCc2cccnc2)[C@H]2COC[C@H]21 | 16.2
33 | O=C(NC1CC1)[C@H]1CC[C@@H]2[C@@H](CCN2Cc2ccsc2)O1 | 6.67
34 | CC1COc2ccccc2N1C(=O)CCc1cscn1 (stereo not drawn) | 59
35 | Oc1ccc(N(CCc2ccccc2)CCn2cncn2)cc1 | 70
36 | Cc1cc(C)n(-c2nc(NCCCO)c3c4c(sc3n2)CCCC4)n1 | 59.5
37 | CN(C)CCN1C[C@@H]2CN(S(=O)(=O)c3ccccc3)C[C@@H]2C1=O | 17.1
38 | O=S(=O)(NCCSc1nccn1C1CC1)c1ccccc1 | 67.7
39 | CCCN1C[C@H]2CC[C@@H]1CN(Cc1cccc(O)c1)C2 | 3.78
40 | Cn1cc(C(=O)N[C@@H]2CN(Cc3cccs3)[C@@H]3CCCO[C@@H]32)cn1 | 16.3
41 | O=C(NC1CC1)[C@H]1C[C@@H]2CCN(Cc3ccc4c(c3)OCO4)C[C@@H]2O1 | 1.31
42 | CC(C)N1CCN(c2ccc3ccc(C(=O)NC4CCCC4)cn23)CC1 | 30.2
43 | CO[C@H]1CN(Cc2ccccc2F)[C@@H]2CCCO[C@H]12 | 10.8
44 | O=C(NCC1CCOCC1)[C@@H]1CC[C@@H]2[C@@H](CCN2Cc2ccncc2)O1 | 19.3
45 | Cc1oncc1C(=O)N1CC[C@H]2[C@@H]1CCC(=O)N2c1cccnc1 | 17.6
46 | CNC(=O)N1C[C@H]2C[C@H](C(=O)NCc3cccnc3)[C@@H](C1)O2 | 9.15

Row | Structure (SMILES) | inhibition [%]
47 | CSc1ncccc1C(=O)N1C[C@H]2CC[C@@H]1CN(C(=O)N(C)C)C2 | 16.9
48 | COC(=O)CNC(=O)c1cccc(C(=O)N(C)c2ccccc2)c1 | 95
49 | CCCC(C)NC(=O)c1ccc(-c2ccco2)[nH]c1=O (stereo not drawn) | 9.58
50 | COc1cc(CN2CCCC[C@]3(C)NC(=O)CC[C@H]23)ccc1F | 14.2
51 | OCCCN(CCn1cncn1)c1ccccc1 | 8.36
52 | NC1CCN(C2CCN(c3ccc(-c4ccco4)cc3)CC2)CC1 | 42.5
53 | Cc1cccc(CN2CC[C@H]3CO[C@H](CNC(=O)N(C)C)[C@H]3C2)c1 | 3.76
54 | Cc1noc([C@@]23CCO[C@@H]2CCN(C(=O)c2cc(C)c(C)s2)C3)n1 | 8.14
55 | Cc1cccnc1NC(=O)NCc1ccc(N2CCNC(=O)C2)cc1 | 50.6
56 | CN(C)C(=O)NCc1cc2n(n1)CCN(C[C@H]1[C@@H]3CNC[C@@H]31)C2 | 12
57 | Cc1nnc(NC(=O)NCc2ccc(N3CCNC(=O)C3)cc2)s1 | 9.92
58 | CO[C@@H]1CC[C@H]2[C@H]1OCCN2S(=O)(=O)c1cn(C)cn1 | 7.3
59 | CC(C)c1nc(N2CCC(N3CCCCCC3)CC2)c2cnn(C)c2n1 | 56.4
60 | Cc1cccc(C(=O)N2C[C@@H]3[C@H](CC(=O)NC(C)C)[C@@H]3C2)n1 | 6.67
61 | Cc1ccccc1C(=O)NCc1ccc(N2CCNC(=O)C2)cc1 | 14.1
62 | O=C(NCc1ccco1)[C@H]1CC[C@@H]2[C@@H](CCN2c2ncccn2)O1 | 3.27
63 | CCN(CC)S(=O)(=O)CCNc1nnc(C(C)C)s1 | -0.621
64 | Cc1cc(C)n(C2=NC(NCCC(C)C)c3c(sc4c3CCCC4)N2)n1 (stereo not drawn) | 16.4
65 | N#Cc1cccc(C(=O)N2CC[C@H]3[C@H]2CCN3CC2CCOCC2)c1 | 9.34
66 | CC(C)c1nc(N2CCC(N3CCSCC3)CC2)c2cnn(C)c2n1 | 12.3
67 | CCS(=O)(=O)N1CC[C@H]2O[C@H](c3nc(C)no3)CC[C@H]21 | 21
68 | O=C(N1CCCC(n2cncn2)C1)C1(c2ccc(Cl)cc2)CCC1 (stereo not drawn) | 15.4
